Measured values published in PubChem BioAssay (EPA / NIEHS).
Where “and” joins values, the source holds several entries; their conditions need not be identical. Equal entries are not always repeated. Records with an inconclusive call do not appear. More than one record can exist for a structure, and the calls need not agree. Calls of active or inactive are those of the source. How the source made its calls, unless noted: active means hit-call score of the fitted dose curve at least 0.9, where 1 is the maximum; inactive means score below 0.9.

Tested on: Sodium/Iodide Symporter (NIS), SLC5A5 (gene 6528)
Assay: CPHEA_Stoker_NIS_Inhibition_RAIU: CPHEA's Radioactive Iodide Uptake (RAIU) Assay for Sodium/Iodide Symporter (NIS) Inhibition, Stoker and Laws Labs (AID 2283841; active means hit-call score of the fitted dose curve at least 0.9, where 1 is the maximum)
Conditions: not given
In short: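 hNIS-HEK293T-EPA cells incubated 2 h at room temperature with compound (0.001–100 uM, 0.5% DMSO) and 329 pM final 125I in HBSS/10 mM HEPES, pH 7.4. Intracellular 125I counted; normalised to DMSO maximal uptake, triplicate, three biological replicates.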

Row | Structure (SMILES) | outcome
1 | CC(Cc1ccc(C(C)(C)C)cc1)CN1C[C@@H](C)O[C@@H](C)C1 (some centres not stated) | inactive
2 | O=P(O)(Oc1ccccc1)Oc1ccccc1 | inactive
3 | O=CNC(N1CCN(C(NC=O)C(Cl)(Cl)Cl)CC1)C(Cl)(Cl)Cl (configuration not stated) | inactive

Tested on: not listed separately
Assay: CPHEA_Stoker_NIS_Cytotoxicity: Cytotoxicity Assessment for CPHEA's Radioactive Iodide Uptake (RAIU) Assay for Sodium/Iodide Symporter (NIS) Inhibition, Stoker and Laws Labs (AID 2283897; active means hit-call score of the fitted dose curve at least 0.9, where 1 is the maximum)
Conditions: not given
In short: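 hNIS-HEK293T-EPA cells, human NIS expressed in HEK293T, treated 2 h with chemicals (0.001–100 uM, 0.5% final DMSO). ATP content read by CellTiter-Glo luminescence; loss of signal analysed relative to DMSO.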

Row | Structure (SMILES) | outcome
4 | CC(Cc1ccc(C(C)(C)C)cc1)CN1C[C@@H](C)O[C@@H](C)C1 (some centres not stated) | inactive
5 | O=P(O)(Oc1ccccc1)Oc1ccccc1 | inactive
6 | O=CNC(N1CCN(C(NC=O)C(Cl)(Cl)Cl)CC1)C(Cl)(Cl)Cl (configuration not stated) | inactive

Tested on: not listed separately
Assay: CCTE_Harrill_HTTr_Viability_MCF7: CCTE's 6-hour Cell Viability Assessment for the High-Throughput Transcriptomics (HTTr) Platform, in MCF-7 cells cultured in DMEM + 10% fetal bovine serum, Harrill Lab (AID 2284010)
Conditions: not given
In short: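 Membrane integrity was scored by high-content imaging of propidium iodide dye exclusion after a 6 h exposure across an eight-point dilution series. Data were fitted bidirectionally relative to DMSO as negative control and baseline.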

Row | Structure (SMILES) | outcome
7 | O=c1[nH]c(Cl)c(Cl)cc1Cl | inactive
8 | COc1ncc(F)c2nc(S(=O)(=O)Nc3c(F)cccc3F)nn12 | inactive
9 | CCc1cccc(C)c1N(C(=O)CCl)[C@@H](C)COC | inactive
10 | O=P1(NCCCl)OCCCN1CCCl (configuration not stated) | inactive
11 | CC(Cc1ccc(C(C)(C)C)cc1)CN1C[C@@H](C)O[C@@H](C)C1 (some centres not stated) | inactive
12 | C[N+](C)(C)CC(=O)O | inactive
13 | O=CNC(N1CCN(C(NC=O)C(Cl)(Cl)Cl)CC1)C(Cl)(Cl)Cl (configuration not stated) | inactive
14 | C[C@]12CCC(=O)C(O)=C1CC[C@@H]1[C@@H]2CC[C@]2(C)C(=O)CC[C@@H]12 | inactive

Tested on: not listed separately
Assay: CCTE_Harrill_HTTr_Apoptosis_MCF7: CCTE's 6-hour Apoptosis Assessment for the High-Throughput Transcriptomics (HTTr) Platform, in MCF-7 cells cultured in DMEM + 10% fetal bovine serum, Harrill Lab (AID 2284011)
Conditions: not given
In short: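 MCF-7 (DMEM + 10% FBS), 384-well; 8-pt dilution series, 6 h chemical exposure; caspase-3/7 activation via CellEvent Caspase 3/7 Green, HCI; bidirectional fit vs DMSO.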

Row | Structure (SMILES) | outcome
15 | O=c1[nH]c(Cl)c(Cl)cc1Cl | inactive
16 | COC(=O)c1ccccc1S(=O)(=O)NC(=O)Nc1nc(C)cc(C)n1 | inactive
17 | O=C(O)CCCc1ccc(N(CCCl)CCCl)cc1 | inactive
18 | COc1ncc(F)c2nc(S(=O)(=O)Nc3c(F)cccc3F)nn12 | inactive
19 | CCc1cccc(C)c1N(C(=O)CCl)[C@@H](C)COC | inactive
20 | O=P1(NCCCl)OCCCN1CCCl (configuration not stated) | inactive
21 | CC(Cc1ccc(C(C)(C)C)cc1)CN1C[C@@H](C)O[C@@H](C)C1 (some centres not stated) | inactive
22 | C[N+](C)(C)CC(=O)O | inactive
23 | O=S(=O)(c1ccccc1)c1ccccc1 | inactive
24 | Clc1ccc(-c2ccccc2)cc1 | inactive
25 | CN(C)C(=O)C(c1ccccc1)c1ccccc1 | inactive
26 | [Cl][Sb]([Cl])[Cl] | inactive
27 | Cc1ccc(N(SC(F)(Cl)Cl)S(=O)(=O)N(C)C)cc1 | inactive
28 | O=CNC(N1CCN(C(NC=O)C(Cl)(Cl)Cl)CC1)C(Cl)(Cl)Cl (configuration not stated) | inactive
29 | Oc1cc(Cl)ccc1Cl | inactive
30 | C[C@]12CCC(=O)C(O)=C1CC[C@@H]1[C@@H]2CC[C@]2(C)C(=O)CC[C@@H]12 | inactive

Tested on: not listed separately
Assay: CCTE_Harrill_HTTr_CellCount_MCF7: CCTE's Cell Proliferation Assessment for the High-Throughput Transcriptomics (HTTr) Platform, Harrill Lab (AID 2284012; active means hit-call score of the fitted dose curve at least 0.9, where 1 is the maximum;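 further: cells exposed to compound for six hours; intended direction is loss of nuclei count meaning fewer cells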)
Conditions: not given
In short: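 MCF-7 cells were exposed for 6 h to an eight-point dilution series; Hoechst-labeled nuclei were counted by high content imaging. Curves were fitted bidirectionally against DMSO as negative control and baseline, with signal loss indicating reduced cell count.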

Row | Structure (SMILES) | outcome
31 | O=c1[nH]c(Cl)c(Cl)cc1Cl | inactive
32 | COC(=O)c1ccccc1S(=O)(=O)NC(=O)Nc1nc(C)cc(C)n1 | inactive
33 | O=C(O)CCCc1ccc(N(CCCl)CCCl)cc1 | inactive
34 | COc1ncc(F)c2nc(S(=O)(=O)Nc3c(F)cccc3F)nn12 | inactive
35 | CCc1cccc(C)c1N(C(=O)CCl)[C@@H](C)COC | inactive
36 | C[N+](C)(C)CC(=O)O | inactive
37 | O=S(=O)(c1ccccc1)c1ccccc1 | inactive
38 | Clc1ccc(-c2ccccc2)cc1 | inactive
39 | CN(C)C(=O)C(c1ccccc1)c1ccccc1 | inactive
40 | [Cl][Sb]([Cl])[Cl] | inactive
41 | Cc1ccc(N(SC(F)(Cl)Cl)S(=O)(=O)N(C)C)cc1 | inactive
42 | O=CNC(N1CCN(C(NC=O)C(Cl)(Cl)Cl)CC1)C(Cl)(Cl)Cl (configuration not stated) | inactive
43 | Oc1cc(Cl)ccc1Cl | inactive
44 | C[C@]12CCC(=O)C(O)=C1CC[C@@H]1[C@@H]2CC[C@]2(C)C(=O)CC[C@@H]12 | inactive

Read-out: not listed separately
Assay: BSK_BT_PBMCCytotoxicity: PBMC Cytotoxicity Assessment in the BioMAP Diversity Plus: BT Assay (AID 2284225);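 further: PBMC viability measured by Alamar Blue dye reduction fluorescence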
Conditions: primary human B cells with PBMC
In short: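 75,000 cells/well; cpd 1 h → SEB + TSST-1 (20 ng/mL final each) → 90 h → Alamar Blue 6 h → fluor. 546/580 nm. DMSO = neg. control/baseline.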

Row | Structure (SMILES) | outcome | AC50
45 | Nc1ccc(-c2ccc(N)c(N)c2)cc1N | inactive | 
46 | O=c1[nH]c(Cl)c(Cl)cc1Cl | inactive | 
47 | O=C(O)CCCc1ccc(N(CCCl)CCCl)cc1 | inactive | 
48 | COC(C)(C)CCC[C@H](C)C/C=C/C(C)=C/C(=O)OC(C)C |  | 20 µM (active)
49 | O=P1(NCCCl)OCCCN1CCCl (configuration not stated) | inactive | 
50 | O=S(=O)(c1ccccc1)c1ccccc1 | inactive | 
51 | Clc1ccc(-c2ccccc2)cc1 | inactive | 
52 | Oc1cc(Cl)ccc1Cl | inactive | 

Read-out: Secreted IgG (sIgG), gene 3500
Assay: BSK_BT_sIgG: BioMAP Diversity Plus: BT Assay for Secreted IgG (sIgG) Biomarker Activity (AID 2284226)
Conditions: primary human B cells with PBMC
In short: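 B cells co-cultured with PBMC were dosed with chemical and secreted IgG quantified by ELISA at 24 h. Activity was fitted in the positive direction relative to DMSO as negative control and baseline.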

Row | Structure (SMILES) | AC50 | outcome
53 | Nc1ccc(-c2ccc(N)c(N)c2)cc1N | 15.4 µM (active) | 
54 | O=c1[nH]c(Cl)c(Cl)cc1Cl |  | inactive
55 | O=C(O)CCCc1ccc(N(CCCl)CCCl)cc1 | 3.48 µM (active) and 5.7 µM (active) | 
56 | COC(C)(C)CCC[C@H](C)C/C=C/C(C)=C/C(=O)OC(C)C | 13.4 µM (active) | 
57 | O=P1(NCCCl)OCCCN1CCCl (configuration not stated) |  | inactive
58 | O=S(=O)(c1ccccc1)c1ccccc1 |  | inactive
59 | Clc1ccc(-c2ccccc2)cc1 |  | inactive
60 | Oc1cc(Cl)ccc1Cl |  | inactive

Read-out: Interleukin 6 (IL6), IL6 (gene 3569)
Assay: BSK_BT_xIL6: BioMAP Diversity Plus: BT Assay for Interleukin 6 (IL6) Biomarker Activity (AID 2284228)
Conditions: primary human B cells with PBMC
In short: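 B cells and peripheral blood mononuclear cells (human primary co-culture) were dosed with chemical, and after 24 h IL-6 released into the medium was measured by Luminex xMAP. Responses were analysed as gain of signal over DMSO control.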

Row | Structure (SMILES) | outcome | AC50
61 | Nc1ccc(-c2ccc(N)c(N)c2)cc1N | inactive | 
62 | O=c1[nH]c(Cl)c(Cl)cc1Cl | inactive | 
63 | O=C(O)CCCc1ccc(N(CCCl)CCCl)cc1 |  | 14.8 µM (active) and 20 µM (active)
64 | COC(C)(C)CCC[C@H](C)C/C=C/C(C)=C/C(=O)OC(C)C |  | 20 µM (active)
65 | O=P1(NCCCl)OCCCN1CCCl (configuration not stated) | inactive | 
66 | O=S(=O)(c1ccccc1)c1ccccc1 | inactive | 
67 | Clc1ccc(-c2ccccc2)cc1 | inactive | 
68 | Oc1cc(Cl)ccc1Cl | inactive | 

Read-out: Interleukin 17A (IL17A), IL17A (gene 3605)
Assay: BSK_BT_xIL17A: BioMAP Diversity Plus: BT Assay for Interleukin 17A (IL17A) Biomarker Activity (AID 2284229)
Conditions: primary human B cells with PBMC
In short: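 Secreted IL-17A was the measured endpoint, read by Luminex xMAP multiplex in supernatants of a human B cell/PBMC co-culture harvested 24 h after chemical dosing. Signal increase relative to DMSO defined activity.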

Row | Structure (SMILES) | outcome | AC50
69 | Nc1ccc(-c2ccc(N)c(N)c2)cc1N | inactive | 
70 | O=c1[nH]c(Cl)c(Cl)cc1Cl | inactive | 
71 | O=C(O)CCCc1ccc(N(CCCl)CCCl)cc1 | inactive | 15 µM (active)
72 | COC(C)(C)CCC[C@H](C)C/C=C/C(C)=C/C(=O)OC(C)C |  | 13.4 µM (active)
73 | O=P1(NCCCl)OCCCN1CCCl (configuration not stated) | inactive | 
74 | O=S(=O)(c1ccccc1)c1ccccc1 | inactive | 
75 | Clc1ccc(-c2ccccc2)cc1 | inactive | 
76 | Oc1cc(Cl)ccc1Cl | inactive | 
